# Experimental data taken from paper PMC7862700, “An all-to-all approach to the identification of sequence-specific readers for epigenetic DNA modifications on cytosine”.
# What was measured:
# Assay in all cases: DAPPL (digital affinity profiling via proximity ligation, sequencing); 10 mM Tris-HCl pH 7.5, 50 mM NaCl, 1 mM DTT, 4% glycerol, room temperature, 30 min; GST-TFs on glutathione beads, 16-mer random dsDNA library, 0.1% formaldehyde crosslink after washing; high values mean tight binding
# [1] = target: T1, FLI1 (Homo sapiens, UniProt Q01543 1-452); conditions: protein: recombinant; tags: N-terminal GST; dsDNA, one strand shown
# T1 sequence: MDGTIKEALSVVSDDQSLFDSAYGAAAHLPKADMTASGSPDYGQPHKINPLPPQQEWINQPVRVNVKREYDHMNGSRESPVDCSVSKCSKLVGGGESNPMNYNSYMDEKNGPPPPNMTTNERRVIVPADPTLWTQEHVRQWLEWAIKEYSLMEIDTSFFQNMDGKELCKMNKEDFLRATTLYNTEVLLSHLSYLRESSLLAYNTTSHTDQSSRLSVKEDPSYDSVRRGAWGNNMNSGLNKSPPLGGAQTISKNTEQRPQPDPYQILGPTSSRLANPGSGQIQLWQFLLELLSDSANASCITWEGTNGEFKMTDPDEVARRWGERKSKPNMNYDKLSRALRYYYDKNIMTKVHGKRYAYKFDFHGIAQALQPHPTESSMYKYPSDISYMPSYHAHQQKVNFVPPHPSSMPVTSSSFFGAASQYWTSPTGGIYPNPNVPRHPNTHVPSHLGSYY
# How it was run: (§1)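 Human transcription factors carrying a GST fusion were produced in yeast, bound to glutathione beads, tagged with DNA barcodes and pooled together with a tag-only sample. Each pool was held with 200 nmole of a random double-stranded 16-mer DNA library in Tris/NaCl/DTT/glycerol buffer for 30 min at room temperature, then washed, crosslinked in 0.1% formaldehyde, proximity-ligated with BsaI/T4 ligase (1 h, 37 °C), PCR-amplified and sequenced on an Illumina NextSeq500. Binding signal is the read frequency of each hexamer for a given factor divided by its frequency in the tag-only sample.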
# [2] = target: T2, ELK1 (Homo sapiens, UniProt P19419 1-428); conditions: protein: recombinant; tags: N-terminal GST; dsDNA, one strand shown
# T2 sequence: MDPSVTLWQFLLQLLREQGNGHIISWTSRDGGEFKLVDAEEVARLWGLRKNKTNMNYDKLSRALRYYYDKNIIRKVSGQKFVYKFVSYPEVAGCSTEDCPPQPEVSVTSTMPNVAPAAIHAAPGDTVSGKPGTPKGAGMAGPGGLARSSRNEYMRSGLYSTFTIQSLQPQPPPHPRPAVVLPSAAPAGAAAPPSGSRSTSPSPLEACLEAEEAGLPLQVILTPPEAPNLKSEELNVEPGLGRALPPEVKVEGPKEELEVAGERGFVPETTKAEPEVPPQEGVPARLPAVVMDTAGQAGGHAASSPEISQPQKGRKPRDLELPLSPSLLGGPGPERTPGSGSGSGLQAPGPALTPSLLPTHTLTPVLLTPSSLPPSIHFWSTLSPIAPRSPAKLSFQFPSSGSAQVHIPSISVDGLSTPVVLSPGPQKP
# How it was run: as §1
# [3] = target: T3, GABPA (Homo sapiens, UniProt Q06546 1-454); conditions: protein: recombinant; tags: N-terminal GST; dsDNA, one strand shown
# T3 sequence: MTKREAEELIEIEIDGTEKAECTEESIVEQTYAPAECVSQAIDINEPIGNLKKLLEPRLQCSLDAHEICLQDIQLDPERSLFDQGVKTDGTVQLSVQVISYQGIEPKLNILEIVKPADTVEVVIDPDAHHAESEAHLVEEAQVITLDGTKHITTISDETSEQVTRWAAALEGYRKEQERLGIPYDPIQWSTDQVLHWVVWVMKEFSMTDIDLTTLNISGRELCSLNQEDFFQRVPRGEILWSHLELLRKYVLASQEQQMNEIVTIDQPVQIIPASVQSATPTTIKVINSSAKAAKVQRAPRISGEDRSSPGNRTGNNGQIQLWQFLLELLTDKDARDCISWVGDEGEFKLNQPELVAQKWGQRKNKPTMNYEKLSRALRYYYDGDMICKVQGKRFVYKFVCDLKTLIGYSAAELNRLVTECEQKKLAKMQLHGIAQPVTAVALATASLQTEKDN
# How it was run: as §1
# [4] = target: T4, ERG (Homo sapiens, UniProt P11308 1-479); conditions: protein: recombinant; tags: N-terminal GST; dsDNA, one strand shown
# T4 sequence: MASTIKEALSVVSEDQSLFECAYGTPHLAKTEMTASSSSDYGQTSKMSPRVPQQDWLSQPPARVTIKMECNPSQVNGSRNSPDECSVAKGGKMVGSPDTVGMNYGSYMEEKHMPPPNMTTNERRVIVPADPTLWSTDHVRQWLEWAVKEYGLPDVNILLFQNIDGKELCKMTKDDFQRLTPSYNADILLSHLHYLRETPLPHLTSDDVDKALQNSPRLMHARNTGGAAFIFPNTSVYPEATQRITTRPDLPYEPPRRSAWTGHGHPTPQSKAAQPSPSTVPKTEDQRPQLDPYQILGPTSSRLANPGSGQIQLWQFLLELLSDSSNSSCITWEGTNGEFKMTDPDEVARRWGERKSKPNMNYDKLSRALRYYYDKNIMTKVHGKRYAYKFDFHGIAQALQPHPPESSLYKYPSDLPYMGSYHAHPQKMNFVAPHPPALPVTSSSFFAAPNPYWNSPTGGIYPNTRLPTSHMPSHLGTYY
# How it was run: as §1
# [5] = target: ELF1 (Homo sapiens, UniProt P32519 1-619); conditions: protein: recombinant; tags: N-terminal GST; dsDNA, one strand shown
# How it was run: as §1
# [6] = target: T5, EHF (Homo sapiens, UniProt Q9NZC4 1-300); conditions: protein: recombinant; tags: N-terminal GST; dsDNA, one strand shown
# T5 sequence: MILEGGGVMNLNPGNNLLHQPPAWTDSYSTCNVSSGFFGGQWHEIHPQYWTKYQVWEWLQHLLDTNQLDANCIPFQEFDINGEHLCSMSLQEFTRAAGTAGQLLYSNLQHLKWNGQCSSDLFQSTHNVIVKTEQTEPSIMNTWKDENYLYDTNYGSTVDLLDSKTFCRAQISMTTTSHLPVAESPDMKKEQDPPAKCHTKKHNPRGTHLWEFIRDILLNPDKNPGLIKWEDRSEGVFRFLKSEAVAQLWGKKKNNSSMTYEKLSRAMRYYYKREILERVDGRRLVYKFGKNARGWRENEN
# How it was run: as §1
# [7] = target: SPI1 (Homo sapiens, UniProt P17947 1-270); conditions: protein: recombinant; tags: N-terminal GST; dsDNA, one strand shown
# How it was run: as §1
# [8] = target: SPIB (Homo sapiens, UniProt Q01892 1-262); conditions: protein: recombinant; tags: N-terminal GST; dsDNA, one strand shown
# How it was run: as §1
# [9] = target: T6, ELK3 (Homo sapiens, UniProt P41970 1-407); conditions: protein: recombinant; tags: N-terminal GST; dsDNA, one strand shown
# T6 sequence: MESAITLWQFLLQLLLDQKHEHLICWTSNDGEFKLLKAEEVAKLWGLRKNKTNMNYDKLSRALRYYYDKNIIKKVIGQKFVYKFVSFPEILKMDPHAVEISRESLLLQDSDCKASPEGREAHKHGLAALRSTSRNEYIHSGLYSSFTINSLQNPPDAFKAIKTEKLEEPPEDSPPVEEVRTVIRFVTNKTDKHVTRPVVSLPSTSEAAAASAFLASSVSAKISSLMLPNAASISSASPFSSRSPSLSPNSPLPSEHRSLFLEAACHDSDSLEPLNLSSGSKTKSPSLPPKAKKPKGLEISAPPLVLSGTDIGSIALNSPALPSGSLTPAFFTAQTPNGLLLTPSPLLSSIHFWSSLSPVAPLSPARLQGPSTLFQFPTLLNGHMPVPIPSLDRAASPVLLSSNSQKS
# How it was run: as §1
# [10] = target: T7, FEV (Homo sapiens, UniProt Q99581 1-238); conditions: protein: recombinant; tags: N-terminal GST; dsDNA, one strand shown
# T7 sequence: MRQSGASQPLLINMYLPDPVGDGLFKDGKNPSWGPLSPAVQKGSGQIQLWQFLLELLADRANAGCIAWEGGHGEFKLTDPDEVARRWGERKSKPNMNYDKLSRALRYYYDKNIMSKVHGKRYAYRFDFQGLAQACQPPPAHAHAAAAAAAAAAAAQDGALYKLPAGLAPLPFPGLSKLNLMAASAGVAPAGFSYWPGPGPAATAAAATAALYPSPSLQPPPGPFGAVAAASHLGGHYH
# How it was run: as §1
# [11] = target: ETV5 (Homo sapiens, UniProt P41161 1-510); conditions: protein: recombinant; tags: N-terminal GST; dsDNA, one strand shown
# How it was run: as §1
# [12] = target: HSF1 (Homo sapiens, UniProt Q00613 1-529); conditions: protein: recombinant; tags: N-terminal GST; chain copies: 3; dsDNA, one strand shown
# How it was run: as §1
# [13] = target: T8, SPIC (Homo sapiens, UniProt Q8N5J4 1-248); conditions: protein: recombinant; tags: N-terminal GST; dsDNA, one strand shown
# T8 sequence: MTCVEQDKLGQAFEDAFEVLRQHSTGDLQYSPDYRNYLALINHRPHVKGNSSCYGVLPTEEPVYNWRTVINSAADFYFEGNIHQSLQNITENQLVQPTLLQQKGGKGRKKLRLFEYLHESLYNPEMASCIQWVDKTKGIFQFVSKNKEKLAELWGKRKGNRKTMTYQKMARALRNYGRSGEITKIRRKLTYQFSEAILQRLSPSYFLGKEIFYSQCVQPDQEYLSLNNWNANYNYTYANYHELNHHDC
# How it was run: as §1
# [14] = target: ELF4 (Homo sapiens, UniProt Q99607 1-663); conditions: protein: recombinant; tags: N-terminal GST; dsDNA, one strand shown
# How it was run: as §1
# [15] = target: T9, ELK4 (Homo sapiens, UniProt P28324-2 1-405); conditions: protein: recombinant; tags: N-terminal GST; dsDNA, one strand shown
# T9 sequence: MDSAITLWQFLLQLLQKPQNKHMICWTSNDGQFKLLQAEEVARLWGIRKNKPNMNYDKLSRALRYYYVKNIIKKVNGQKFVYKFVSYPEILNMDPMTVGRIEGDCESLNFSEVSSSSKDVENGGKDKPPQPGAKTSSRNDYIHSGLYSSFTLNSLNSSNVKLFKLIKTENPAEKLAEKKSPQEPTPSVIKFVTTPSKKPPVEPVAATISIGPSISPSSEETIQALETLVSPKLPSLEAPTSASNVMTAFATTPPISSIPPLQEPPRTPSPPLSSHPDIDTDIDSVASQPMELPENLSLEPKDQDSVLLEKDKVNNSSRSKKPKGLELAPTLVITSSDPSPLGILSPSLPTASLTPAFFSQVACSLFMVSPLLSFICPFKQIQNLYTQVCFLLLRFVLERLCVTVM
# How it was run: as §1
# [16] = target: T10, ETV2 (Homo sapiens, UniProt O00321 1-342); conditions: protein: recombinant; tags: N-terminal GST; dsDNA, one strand shown
# T10 sequence: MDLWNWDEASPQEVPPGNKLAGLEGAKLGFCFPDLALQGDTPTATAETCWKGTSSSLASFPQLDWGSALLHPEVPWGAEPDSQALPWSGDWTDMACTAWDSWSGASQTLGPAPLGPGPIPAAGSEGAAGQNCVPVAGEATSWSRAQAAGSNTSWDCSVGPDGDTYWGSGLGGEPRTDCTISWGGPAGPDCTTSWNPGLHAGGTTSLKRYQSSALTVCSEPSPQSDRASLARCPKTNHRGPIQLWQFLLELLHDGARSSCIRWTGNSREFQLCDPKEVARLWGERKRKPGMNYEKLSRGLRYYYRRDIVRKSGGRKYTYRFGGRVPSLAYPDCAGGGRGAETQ
# How it was run: as §1
# [17] = target: T11, ELF3 (Homo sapiens, UniProt P78545 1-371); conditions: protein: recombinant; tags: N-terminal GST; dsDNA, one strand shown
# T11 sequence: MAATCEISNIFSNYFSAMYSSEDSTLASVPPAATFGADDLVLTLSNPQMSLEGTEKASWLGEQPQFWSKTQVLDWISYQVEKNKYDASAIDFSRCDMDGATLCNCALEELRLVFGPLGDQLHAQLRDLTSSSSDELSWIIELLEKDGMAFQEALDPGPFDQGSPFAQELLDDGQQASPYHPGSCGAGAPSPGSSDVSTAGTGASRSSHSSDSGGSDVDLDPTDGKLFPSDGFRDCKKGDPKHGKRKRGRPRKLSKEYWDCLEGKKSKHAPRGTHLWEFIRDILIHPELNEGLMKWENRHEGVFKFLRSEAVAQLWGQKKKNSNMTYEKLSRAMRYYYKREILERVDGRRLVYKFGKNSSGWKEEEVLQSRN
# How it was run: as §1
# [18] = target: CRX (Homo sapiens, UniProt O43186 1-299); conditions: protein: recombinant; tags: N-terminal GST; dsDNA, one strand shown
# How it was run: as §1
# [19] = target: ETV1 (Homo sapiens, UniProt P50549 1-477); conditions: protein: recombinant; tags: N-terminal GST; dsDNA, one strand shown
# How it was run: as §1
# Sequence of HSF1 (Q00613 whole entry): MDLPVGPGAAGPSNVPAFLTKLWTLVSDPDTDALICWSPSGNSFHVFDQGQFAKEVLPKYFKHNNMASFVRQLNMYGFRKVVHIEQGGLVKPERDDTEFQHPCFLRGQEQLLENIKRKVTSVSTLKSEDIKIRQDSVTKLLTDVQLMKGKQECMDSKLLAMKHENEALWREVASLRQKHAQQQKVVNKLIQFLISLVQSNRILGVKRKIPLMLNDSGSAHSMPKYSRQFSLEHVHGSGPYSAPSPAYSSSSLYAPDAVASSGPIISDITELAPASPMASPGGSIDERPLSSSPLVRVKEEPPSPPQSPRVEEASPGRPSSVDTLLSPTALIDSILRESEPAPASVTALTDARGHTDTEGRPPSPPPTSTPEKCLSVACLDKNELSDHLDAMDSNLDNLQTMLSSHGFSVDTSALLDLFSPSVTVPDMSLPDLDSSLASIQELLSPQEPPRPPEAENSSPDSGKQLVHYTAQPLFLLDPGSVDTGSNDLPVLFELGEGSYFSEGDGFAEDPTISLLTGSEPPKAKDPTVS
# Sequence of ETV5 (P41161 whole entry): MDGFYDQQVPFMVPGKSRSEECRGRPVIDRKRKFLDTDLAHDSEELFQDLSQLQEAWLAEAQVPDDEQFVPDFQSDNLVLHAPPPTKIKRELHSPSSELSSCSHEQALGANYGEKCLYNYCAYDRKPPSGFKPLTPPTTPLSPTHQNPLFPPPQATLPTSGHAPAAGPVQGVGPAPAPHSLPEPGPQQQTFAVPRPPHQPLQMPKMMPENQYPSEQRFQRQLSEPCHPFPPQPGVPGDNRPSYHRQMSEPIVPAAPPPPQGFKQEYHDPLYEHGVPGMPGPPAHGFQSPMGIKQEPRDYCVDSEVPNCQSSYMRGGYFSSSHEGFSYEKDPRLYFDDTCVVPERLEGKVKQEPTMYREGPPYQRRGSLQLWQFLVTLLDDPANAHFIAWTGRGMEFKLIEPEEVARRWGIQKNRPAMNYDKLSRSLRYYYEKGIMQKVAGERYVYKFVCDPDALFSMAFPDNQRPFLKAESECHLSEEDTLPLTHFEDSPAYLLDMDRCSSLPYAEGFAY
# Sequence of ELF1 (P32519 whole entry): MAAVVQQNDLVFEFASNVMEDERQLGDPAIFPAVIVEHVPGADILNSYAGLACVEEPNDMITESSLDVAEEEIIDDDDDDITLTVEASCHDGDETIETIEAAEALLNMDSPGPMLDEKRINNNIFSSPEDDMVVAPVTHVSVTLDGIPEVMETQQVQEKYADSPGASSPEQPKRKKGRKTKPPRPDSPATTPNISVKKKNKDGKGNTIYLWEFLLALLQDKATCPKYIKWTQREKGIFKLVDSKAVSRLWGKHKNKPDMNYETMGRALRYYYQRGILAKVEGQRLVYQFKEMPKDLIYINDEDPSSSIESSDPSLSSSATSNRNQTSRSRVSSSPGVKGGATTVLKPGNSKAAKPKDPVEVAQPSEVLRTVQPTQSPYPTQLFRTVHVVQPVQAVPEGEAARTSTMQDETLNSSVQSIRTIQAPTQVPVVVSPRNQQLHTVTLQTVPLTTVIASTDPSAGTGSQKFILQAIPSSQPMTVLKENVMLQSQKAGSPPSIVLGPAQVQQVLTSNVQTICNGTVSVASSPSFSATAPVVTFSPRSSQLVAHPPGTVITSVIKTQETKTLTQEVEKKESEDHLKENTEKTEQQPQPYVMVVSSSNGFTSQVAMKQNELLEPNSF
# Sequence of CRX (O43186 whole entry): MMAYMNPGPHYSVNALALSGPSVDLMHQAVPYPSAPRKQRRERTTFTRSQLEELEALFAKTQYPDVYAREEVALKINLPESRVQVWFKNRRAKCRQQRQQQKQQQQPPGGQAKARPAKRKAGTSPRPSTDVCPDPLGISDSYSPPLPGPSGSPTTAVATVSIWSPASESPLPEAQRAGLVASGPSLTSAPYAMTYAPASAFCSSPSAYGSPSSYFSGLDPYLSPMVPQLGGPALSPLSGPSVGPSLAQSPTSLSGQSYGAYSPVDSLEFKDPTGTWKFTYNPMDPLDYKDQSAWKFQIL
# Sequence of ELF4 (Q99607 whole entry): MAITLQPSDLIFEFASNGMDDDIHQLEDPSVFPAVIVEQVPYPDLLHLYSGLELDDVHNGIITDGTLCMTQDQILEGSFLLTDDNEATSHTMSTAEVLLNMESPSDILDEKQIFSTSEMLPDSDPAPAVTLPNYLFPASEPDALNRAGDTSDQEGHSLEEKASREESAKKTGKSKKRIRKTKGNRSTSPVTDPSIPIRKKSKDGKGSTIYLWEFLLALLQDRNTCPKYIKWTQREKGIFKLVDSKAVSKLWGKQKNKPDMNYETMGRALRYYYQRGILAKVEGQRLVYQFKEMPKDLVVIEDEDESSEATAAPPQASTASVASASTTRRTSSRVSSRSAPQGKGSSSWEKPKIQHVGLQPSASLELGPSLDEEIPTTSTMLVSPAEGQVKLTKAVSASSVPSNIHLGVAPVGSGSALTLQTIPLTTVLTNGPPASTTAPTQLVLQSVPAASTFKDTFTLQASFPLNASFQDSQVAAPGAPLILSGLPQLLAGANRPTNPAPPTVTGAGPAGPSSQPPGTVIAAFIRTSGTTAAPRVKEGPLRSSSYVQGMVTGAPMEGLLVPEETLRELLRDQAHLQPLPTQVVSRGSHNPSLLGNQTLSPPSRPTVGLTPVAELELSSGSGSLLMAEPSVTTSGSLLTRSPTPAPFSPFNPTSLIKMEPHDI
# Sequence of ETV1 (P50549 whole entry): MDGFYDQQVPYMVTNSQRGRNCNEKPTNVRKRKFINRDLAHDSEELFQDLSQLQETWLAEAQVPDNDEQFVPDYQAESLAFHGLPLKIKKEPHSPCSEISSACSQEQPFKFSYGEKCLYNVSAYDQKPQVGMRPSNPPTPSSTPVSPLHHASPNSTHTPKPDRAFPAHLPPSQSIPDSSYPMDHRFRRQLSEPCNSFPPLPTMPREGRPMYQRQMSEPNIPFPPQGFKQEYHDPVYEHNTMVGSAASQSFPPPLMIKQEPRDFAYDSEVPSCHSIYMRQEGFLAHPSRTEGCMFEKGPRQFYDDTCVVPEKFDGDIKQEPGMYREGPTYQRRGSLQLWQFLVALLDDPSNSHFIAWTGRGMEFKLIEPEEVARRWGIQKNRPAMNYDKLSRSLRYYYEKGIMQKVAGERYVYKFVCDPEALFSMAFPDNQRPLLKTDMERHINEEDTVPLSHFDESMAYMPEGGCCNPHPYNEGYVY
# Sequence of SPIB (Q01892 whole entry): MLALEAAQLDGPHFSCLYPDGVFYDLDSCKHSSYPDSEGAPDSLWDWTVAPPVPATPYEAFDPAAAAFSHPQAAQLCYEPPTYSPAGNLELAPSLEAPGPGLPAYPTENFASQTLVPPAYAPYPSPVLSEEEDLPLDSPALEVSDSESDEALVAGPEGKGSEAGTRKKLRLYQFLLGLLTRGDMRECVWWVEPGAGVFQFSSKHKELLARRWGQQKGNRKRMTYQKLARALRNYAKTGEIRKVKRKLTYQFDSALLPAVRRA
sequence,measurement,setting,value
TAATAA,binding signal,[1],"1.17 fold enrichment (6-mer frequency, TF over GST control)"
same,binding signal,[2],"1.19 fold enrichment (6-mer frequency, TF over GST control)"
same,binding signal,[3],"1.21 fold enrichment (6-mer frequency, TF over GST control)"
same,binding signal,[4],"1.22 fold enrichment (6-mer frequency, TF over GST control)"
same,binding signal,[5],"1.16 fold enrichment (6-mer frequency, TF over GST control)"
same,binding signal,[6],"1.24 fold enrichment (6-mer frequency, TF over GST control)"
same,binding signal,[7],"1.09 fold enrichment (6-mer frequency, TF over GST control)"
same,binding signal,[8],"1.27 fold enrichment (6-mer frequency, TF over GST control)"
same,binding signal,[9],"1.05 fold enrichment (6-mer frequency, TF over GST control)"
same,binding signal,[10],"1.13 fold enrichment (6-mer frequency, TF over GST control)"
same,binding signal,[11],"1.22 fold enrichment (6-mer frequency, TF over GST control)"
same,binding signal,[12],"1.76 fold enrichment (6-mer frequency, TF over GST control)"
same,binding signal,[13],"1.17 fold enrichment (6-mer frequency, TF over GST control)"
same,binding signal,[14],"1.21 fold enrichment (6-mer frequency, TF over GST control)"
same,binding signal,[15],"1.06 fold enrichment (6-mer frequency, TF over GST control)"
same,binding signal,[16],"1.17 fold enrichment (6-mer frequency, TF over GST control)"
same,binding signal,[17],"1.21 fold enrichment (6-mer frequency, TF over GST control)"
same,binding signal,[18],"2.43 fold enrichment (6-mer frequency, TF over GST control)"
same,binding signal,[19],"1.12 fold enrichment (6-mer frequency, TF over GST control)"
